The values below come from PubChem BioAssay AID977606 (Broad Institute, 2014).

Screen size: about 1,500 compounds; about 430 (29%) were called active. How the calls were made is not given here. The list is a sample of the results. Results with a measured potency or affinity are listed apart.

The experiment in a line: insulin secretion activators without glucose, dose response, counter-screen for glucose-dependent insulin secretion activators, cell-based, INS-1E, Gaussia luciferase, luminescence, cherry-pick (AID 977606). Conditions: INS-1E Gaussia luciferase insulin secretion, no glucose, 100% = twice neutral-control luminescence; series mostly up to 35 µM. For orientation: Counterscreens check selectivity or assay interference.
`CCOc1nc(CC(C)C)c2c(c1C#N)CC(C)(C)OC2`: the compound was classed as inactive.

`CCOc1nc(Nc2ccccc2F)nc(OCC)n1`: the call was inactive.

As to `CCOc1ncccc1C(=O)Nc1ccccc1F`, the compound was classed as inactive.

Regarding `COc1ccc(C(=O)Nc2ccccc2C(=O)Nc2ccncc2)cc1`, the compound was called inactive.

For `Cc1cccc(C(=O)NC(=S)NNC(=O)COc2c(C)cccc2C)c1`, the call was inactive.

For `CC(=O)c1cccc(NC(=O)CCC(=O)Oc2ccc(C)cc2)c1`, the compound was classed as inactive.

As to `COc1ccc(NC(=O)C2(c3ccc(NC(=O)c4ccc(OC)cc4)cc3)CCCC2)cc1`, the outcome was inactive.

On to `CCOc1ncccc1C(=O)Nc1cccc(S(=O)(=O)NC2=NCCC2)c1`, for which the outcome was inactive.

`CCCCn1c(N2CCCC2)nc2c1c(=O)[nH]c(=O)n2C`: the result was inactive.

With `C/C(Cl)=C\Cn1c(N2CCCC2)nc2c1c(=O)[nH]c(=O)n2C`, the call was inactive.

With `COc1cc2c(cc1OC)-c1cc(N3CCc4ccccc43)nc(=O)n1CC2`, the compound was called inactive.

On to `Cc1nc2c(c(N3CCOCC3)n1)OCC(=O)N2`, for which the outcome was inactive.

With `CCC(C)c1ccccc1OCCn1ccnc1` (stereo not given), the compound was classed as inactive.

Regarding `COc1ccc(OCCCCN(C)Cc2ccccc2)cc1`, the call was inactive.

`Cc1noc(C)c1S(=O)(=O)NC(=O)C1(C)CCN1C(=O)C1(c2ccc(Cl)cc2)CCC1` (stereo not given): the compound was called inactive.

Take `CC1(C(=O)NS(=O)(=O)c2ccc(Cl)s2)CCN1C(=O)C1(c2ccc(Cl)cc2)CCC1` (stereo not given): the outcome was inactive.

Turning to `CC1(C(=O)NS(=O)(=O)c2ccc(C#N)cc2)CCN1C(=O)C1(c2ccccc2)CCCC1` (stereo not given), the compound was classed as inactive.

As to `CC1(C(=O)N2CCCCC2)CCN1C(=O)C1(c2ccccc2)CC1` (stereo not given), the call was inactive.

As to `COC(=O)COc1ccc(C)cc1-n1nc2ccccc2n1`, the result was inactive.

Consider `O=c1[nH]c(CN2CCN(c3ccc(O)cc3)CC2)nc2scc(-c3ccc(Cl)cc3)c12`, for which the outcome was inactive.

As to `O=C(NCc1ccccc1)c1cccnc1Sc1ccccc1`, the compound was called inactive.

Take `CCC(O)c1nc2ccccc2n1CCc1ccccc1` (stereo not given): the call was inactive.

For the compound `CC1(C)Cc2c(c(-c3ccco3)nc3n[nH]c(N)c23)CO1`, the result was inactive.

`COc1ccc(CCNC(=O)CN2c3cccc4cccc(c34)S2(=O)=O)cc1OC`: the call was inactive.

Turning to `Fc1cccc(-c2nnn3c2nc(Cl)c2ccccc23)c1`, the call was inactive.

With `CC(=O)c1c(C)oc2ccc(NS(=O)(=O)c3ccc(F)cc3C)cc12`, the compound was called inactive.

As for `CCOC(=O)Cc1nn(Cc2ccccc2)c(=O)c2ccccc12`, the compound was called inactive.

Consider `O=S(=O)(Nc1ccc(-c2ccc3nncn3n2)cc1)c1ccccc1Cl`, for which the result was inactive.

As for `N#Cc1c(-c2ccncc2)cc(-c2ccc(F)cc2)nc1N`, the compound was called inactive.

`Cc1nc(N)c(C#N)c(-c2cccnc2)c1C`: the call was inactive.

Consider `COc1ccc(Cn2c(=O)c3[nH]cnc3n(-c3ccccc3C)c2=O)cc1`, for which the compound was called inactive.

Take `CC(=O)c1ccc2c(c1)N(Cc1ccccc1)C(=O)C(C)S2` (stereo not given): the call was inactive.

`Cc1ccccc1NC(=O)c1ccc(OCc2c(C)noc2C)cc1`: the compound was called inactive.

Turning to `Cc1ccc(OCC(=O)NNC(=O)CCC(=O)Nc2ccc(C)cc2C)cc1`, the result was inactive.

Take `COc1ccc(CO/N=C/c2c(C)[nH]c(=O)[nH]c2=O)cc1`: the compound was classed as inactive.

`CCc1nc2c(nnn2Cc2ccc(F)cc2)c(=O)[nH]1`: the outcome was inactive.

`Cc1ccccc1-c1n[nH]c(=S)n1/N=C/c1c(C)nn(-c2ccccc2)c1C`: the compound was classed as inactive.

For the compound `S=c1[nH]nc(-c2ccccc2)n1/N=C/c1c[nH]c2ccccc12`, the outcome was inactive.

Consider `CCOC(=O)c1oc2cc(O)cc(C)c2c1C`, for which the compound was classed as inactive.

For `C=CCNc1sc(C(=O)C2CC2)c(N)c1C#N`, the call was inactive.

In the case of `Cc1cccc(N2CCN(C(=O)c3cccn4c(=O)c5c(C)c(C)sc5nc34)CC2)c1C`, the call was inactive.

For `Cc1ccc(F)cc1NC(=O)c1sc2ncn(CC(=O)N3CCN(c4ccccn4)CC3)c(=O)c2c1C`, the compound was classed as inactive.

As for `COc1ccc(/C=N/Nc2ncnc3c2[nH]c2ccccc23)c(OC)c1OC`, the result was inactive.

On to `O=C(CCc1ccccc1)NNC(=O)COc1ccccc1Cl`, for which the compound was classed as inactive.

With `Cn1c(N)c(C(c2ccccc2)c2c(N)n(C)c(=O)n(C)c2=O)c(=O)n(C)c1=O`, the compound was classed as inactive.

As for `O=c1cc(Cl)[nH]c(=O)n1Cc1ccccc1`, the compound was classed as inactive.

In the case of `O=c1cc(-c2ccncc2)oc2c1ccc1ccccc12`, the compound was classed as inactive.

Turning to `CC(C)Cn1c(Cc2ccccc2)n[nH]c1=S`, the outcome was inactive.

`O=C(O)Cc1ccc(NS(=O)(=O)c2ccc3c(c2)OCCO3)cc1`: the outcome was inactive.

In the case of `COc1ccc(S(=O)(=O)N(C)CC(=O)Nc2ccc3c(c2)OCCO3)cc1OC`, the outcome was inactive.

On to `O=C(NCc1ccccc1)C(c1ccncc1)n1c(=O)c(-c2ccccc2)nc2ccccc21` (stereo not given), for which the compound was classed as inactive.

Take `CN1CCC(N(C)S(=O)(=O)c2ccc(NC(=O)COc3cccc(Cl)c3)cc2)CC1`: the result was inactive.

For the compound `O=C(COc1ccccc1)Nc1ccccc1C(=O)NC1CC1`, the outcome was inactive.

In the case of `N#CC1=C(N)Oc2n[nH]c(-c3ccc(F)cc3)c2C1c1cccnc1` (stereo not given), the compound was classed as inactive.

As for `COc1ccc(CCNS(=O)(=O)c2cn(C)cn2)cc1OC`, the result was inactive.

Regarding `NC1=NC[C@H](Cc2ccccc2)N1CCCCC1CCCCC1`, the call was inactive.

Regarding `CN=C1c2ccccc2CN1c1cccc(C(=O)OC)c1`, the result was inactive.

For `CSc1ccc(/C=N/N(C)S(=O)(=O)c2ccc(C)cc2)cc1`, the result was inactive.

In the case of `Cc1ccc(S(=O)(=O)/N=C2\CN(C)C(=O)N2C)cc1`, the call was inactive.

For the compound `Cc1cc(Br)ccc1NC(=O)CN(C)C(=O)C1CSC2(C)CCC(=O)N12` (stereo not given), the outcome was inactive.

On to `Cc1ccc(NC2c3ncccc3C(=O)N2C2CCCCC2)cc1` (stereo not given), for which the call was inactive.

As to `CCSc1nnc(-c2cccnc2)n1-c1ccc(C)c(Cl)c1`, the compound was classed as inactive.

With `COc1ccc(CCNC(=O)CCc2nc3ccccc3[nH]2)cc1OC`, the result was inactive.

With `Cc1ccc(-c2cc(C(=O)Nc3nn[nH]n3)c3ccccc3n2)c(C)c1`, the outcome was inactive.

Regarding `Cc1ccc(-c2nnc3sc(-c4ccncc4)nn23)cc1`, the compound was called inactive.

Turning to `O=c1c2[nH]cnc2n(-c2ccc(F)cc2)c(=O)n1Cc1ccccc1`, the compound was called inactive.

Take `COc1ccc(S(=O)(=O)NC2CCCCC2)cc1C`: the result was inactive.

With `O=C(Nc1ccccc1C(=O)N/N=C/c1ccccc1)c1ccco1`, the result was inactive.

For the compound `Cc1cc(C(=O)NC(C)CCC(C)C)c2ccccc2n1` (stereo not given), the outcome was inactive.

`CONc1nc(NC(C)(C)C)nc(OCC#N)n1`: the compound was called inactive.

For `COc1ccc(CCN(C)C(=O)c2oc3ccccc3c2C)cc1OC`, the call was inactive.

As for `COc1ccc2oc(C(=O)Nc3nnc(C)s3)c(C)c2c1`, the result was inactive.

Take `Cc1ccc(S(=O)(=O)N(CC(=O)Nc2ccc(C)cc2C)C(=O)N2CCN(C)CC2)cc1`: the call was inactive.

On to `CCC(c1nnnn1-c1ccc2c(c1)OCCO2)N1CCc2ccccc2C1` (stereo not given), for which the outcome was inactive.

Regarding `CCOc1cc(CNc2cccc3[nH]c(C)nc23)ccc1OC`, the outcome was inactive.

In the case of `CCOC(=O)c1cnc2ccc(OCC)cc2c1N1CCN(c2ccccc2)CC1`, the compound was called inactive.

As for `O=C(Nc1cccnc1)c1cnn2c(C(F)F)cc(C3CC3)nc12`, the compound was classed as inactive.

Turning to `C[C@H]1CN([C@@H](C)CO)C(=O)c2ccccc2-c2ccccc2CO[C@@H]1CN(C)Cc1ccc(Cl)c(Cl)c1`, the call was inactive.

With `C[C@@H]1CN([C@H](C)CO)C(=O)c2cc(C#CCN(C)C)cnc2O[C@H]1CN(C)S(=O)(=O)c1cn(C)cn1`, the compound was classed as inactive.

With `C[C@@H]1CN([C@@H](C)CO)C(=O)c2cccc(NC(=O)Nc3ccc(C(F)(F)F)cc3)c2O[C@H]1CN(C)Cc1ccc(Cl)c(Cl)c1`, the compound was called inactive.

Consider `C[C@@H]1CN([C@H](C)CO)S(=O)(=O)c2ccc(-c3ccc(C#N)cc3)cc2O[C@H]1CN(C)C`, for which the call was inactive.

As for `C[C@@H]1CN([C@H](C)CO)C(=O)Cc2cc(NC(=O)CCCN(C)C)ccc2O[C@H]1CN(C)Cc1ccc(-c2ccccc2)cc1`, the outcome was inactive.

For `C[C@H]1CN([C@@H](C)CO)C(=O)c2ccccc2-c2ccccc2CO[C@@H]1CN(C)Cc1cccc(C(F)(F)F)c1`, the result was inactive.

Regarding `C[C@@H]1CN([C@@H](C)CO)C(=O)CCCn2nncc2CO[C@H]1CN(C)Cc1ccccc1`, the result was inactive.

Take `Cc1cccc(C)c1-n1nnnc1C1(C)CCC(=O)N1Cc1cccs1` (stereo not given): the outcome was inactive.

Regarding `Cc1ccc(-n2ncc3c2CC(C)(C)CC3NC(=O)CCCN2CCCC2=O)cc1` (stereo not given), the compound was called inactive.

For the compound `CCN(CC)CCn1c(=N)n(CC(O)COc2ccccc2)c2ccccc21` (stereo not given), the result was inactive.

`COCCNc1nc(Oc2cncc(Cl)c2)c2sccc2n1`: the compound was classed as inactive.

On to `Cc1ccc(C)c(S(=O)(=O)Nc2ccc(C(=O)N3CCC3)cc2)c1`, for which the compound was called inactive.

`N#Cc1cccnc1Nc1cccc(Cl)c1`: the call was inactive.

With `Cc1nc2ccccc2c(=O)n1/N=C/c1ccc(N(C)C)cc1`, the compound was called inactive.

As to `C[C@@H]1CN([C@H](C)CO)C(=O)c2cc(C#CCc3ccccc3)cnc2O[C@H]1CN(C)C(=O)C1CCC1`, the compound was classed as inactive.

On to `Cc1noc(C)c1NC(=O)N(C)C[C@H]1Oc2c(NC(=O)C3CCCCC3)cccc2C(=O)N([C@H](C)CO)C[C@@H]1C`, for which the call was inactive.

Turning to `CCOC(=O)c1sc(NC(C)=O)nc1-c1ccccc1`, the compound was classed as inactive.

Regarding `CN(C(=O)COC(=O)c1cccs1)c1ccccc1`, the call was inactive.

Consider `O=C(O)C(Cc1ccc(O)cc1)N1C(=O)c2ccccc2C1=O` (stereo not given), for which the call was inactive.

As for `CCOc1ccccc1Nc1cc2n(c(=O)n1)CCc1cc(OC)c(OC)cc1-2`, the result was inactive.

On to `COC(=O)c1cccc(-n2c(=O)n(Cc3ccccc3)c(=O)c3[nH]cnc32)c1C`, for which the call was inactive.

Consider `O=C(O)c1ccc(S(=O)(=O)N2CCC3(CC2)CC(=O)c2ccccc2O3)cc1`, for which the outcome was inactive.

As to `CCOC(=O)c1c(C)[nH]c(C(=O)COC(=O)c2cnccn2)c1C`, the call was inactive.

As for `CCOc1ncccc1C(=O)Nc1ccc(S(=O)(=O)Nc2nc(C)cc(C)n2)cc1`, the result was inactive.

On to `COc1ccc(N/C=C/C(=O)c2ccc(Cl)cc2)cc1`, for which the compound was classed as inactive.

Take `COc1cc2ccc(CC(=O)O)cc2cc1OC`: the call was inactive.

In the case of `C[C@H](O)[C@@H]1CN2CCc3ccc(-c4ccc5c(c4)OCO5)cc3[C@@H]2C[C@@H]1N(C)C(=O)c1cccc(Cl)c1`, the compound was classed as inactive.

As for `CC(O)c1nc2ccc(Cc3ccc4nc(C(C)O)[nH]c4c3)cc2[nH]1` (stereo not given), the compound was classed as inactive.
